Laboratory results as given in PubChem BioAssay.
The source made the active and inactive calls.

How the values were obtained:
[1] = tested on: Plasmodium falciparum Sir2 (PF13_0152, Sir2A); experiment: pfSir2 binders on small-molecule microarrays, primary screen, biochemical, small-molecule microarray, 635 nm fluorescence (AID 1098); settings: small-molecule microarray binding, fluorescence 635 nm; higher = more signal;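 also: score merges spot fluorescence intensity with its signal-to-noise ratio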
[2] = small-molecule microarray binders of probe aDKK1, primary screen, biochemical, biotinylated probe, 635/667 nm fluorescence (AID 1099); settings: higher = more signal;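 also: score merges 667nm spot fluorescence with signal to noise across triplicate slides; reference of the scale not given here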
[3] = small-molecule microarray binders of probe aCHRDL2, primary screen, biochemical, biotinylated probe, 635/667 nm fluorescence (AID 1100); settings: higher = more signal
[4] = splicing luciferase reporter signal modulators, primary screen, spliceosome inhibition project, cell-based, HEK293, splice +/- reporter (AID 1101); settings: luminescence, 24 h, higher = more signal, called active from +8 up or from −8 down;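 also: HEK293 cells carrying a splicing-competent luciferase reporter gene; test concentration not given here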
[5] = biological target: Fibroblast growth factor 10 (Homo sapiens) (UniProt O15520); experiment: FGF10 binders on small-molecule microarrays, primary screen, biochemical, small-molecule microarray, 635 nm fluorescence (AID 1102); settings: FGF10 binding, fluorescence 635 nm, higher = more signal
[6] = tested on: glycogen synthase kinase-3 (GSK3A per assay name; protocol says GSK3B); experiment: GSK3 binders on small-molecule microarrays, primary screen, biochemical, small-molecule microarray, 635 nm fluorescence, GSK3A (AID 1103); settings: small-molecule microarray binding, fluorescence 635 nm; higher = more signal; also: the record names both GSK3A and GSK3B
[7] = biological target: Epidermal growth factor receptor (Homo sapiens) (UniProt P00533); experiment: EGFR binders on small-molecule microarrays, primary screen, biochemical, small-molecule microarray, 635 nm fluorescence (AID 1104); settings: EGFR binding, higher = more signal;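 also: score merges 667 nm emission intensity with spot signal to noise over triplicate slides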
[8] = biological target: Follistatin-related protein 3 (Homo sapiens) (UniProt O95633); experiment: FSTL3 binders on small-molecule microarrays, primary screen, biochemical, small-molecule microarray, 635 nm fluorescence (AID 1105); settings: FSTL3 binding, higher = more signal;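 also: score merges emission near 667 nm and signal to noise per printed spot across three slides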
[9] = biological target: Dickkopf-related protein 1 (Homo sapiens) (UniProt O94907); experiment: DKK1 binders on small-molecule microarrays, primary screen, biochemical, small-molecule microarray, 635 nm fluorescence scan (AID 1106); settings: DKK1 binding, higher = more signal;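 also: score merges emission near 667 nm with signal to noise over three replicate slides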
[10] = tested on: Inhibin beta A chain (activin A); experiment: INHBA (activin A) binders on microarrays, primary screen, biochemical, small-molecule microarray, 635 nm fluorescence scan (AID 1107); settings: small-molecule microarray binding, higher = more signal;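 also: mouse activin A protein probed at 4.33 µg/mL on printed slides; score merges bound-protein fluorescence near 667 nm with spot signal-to-noise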

Chain of Follistatin-related protein 3 (Homo sapiens) (O95633 whole entry, looked up): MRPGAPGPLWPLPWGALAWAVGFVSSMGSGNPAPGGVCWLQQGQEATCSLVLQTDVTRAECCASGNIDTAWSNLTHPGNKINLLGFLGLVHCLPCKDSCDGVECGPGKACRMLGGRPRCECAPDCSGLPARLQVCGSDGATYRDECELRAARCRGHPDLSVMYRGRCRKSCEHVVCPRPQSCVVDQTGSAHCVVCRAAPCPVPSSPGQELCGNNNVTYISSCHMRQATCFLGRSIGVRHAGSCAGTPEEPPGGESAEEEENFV
Chain of Epidermal growth factor receptor (Homo sapiens) (P00533 whole entry, looked up): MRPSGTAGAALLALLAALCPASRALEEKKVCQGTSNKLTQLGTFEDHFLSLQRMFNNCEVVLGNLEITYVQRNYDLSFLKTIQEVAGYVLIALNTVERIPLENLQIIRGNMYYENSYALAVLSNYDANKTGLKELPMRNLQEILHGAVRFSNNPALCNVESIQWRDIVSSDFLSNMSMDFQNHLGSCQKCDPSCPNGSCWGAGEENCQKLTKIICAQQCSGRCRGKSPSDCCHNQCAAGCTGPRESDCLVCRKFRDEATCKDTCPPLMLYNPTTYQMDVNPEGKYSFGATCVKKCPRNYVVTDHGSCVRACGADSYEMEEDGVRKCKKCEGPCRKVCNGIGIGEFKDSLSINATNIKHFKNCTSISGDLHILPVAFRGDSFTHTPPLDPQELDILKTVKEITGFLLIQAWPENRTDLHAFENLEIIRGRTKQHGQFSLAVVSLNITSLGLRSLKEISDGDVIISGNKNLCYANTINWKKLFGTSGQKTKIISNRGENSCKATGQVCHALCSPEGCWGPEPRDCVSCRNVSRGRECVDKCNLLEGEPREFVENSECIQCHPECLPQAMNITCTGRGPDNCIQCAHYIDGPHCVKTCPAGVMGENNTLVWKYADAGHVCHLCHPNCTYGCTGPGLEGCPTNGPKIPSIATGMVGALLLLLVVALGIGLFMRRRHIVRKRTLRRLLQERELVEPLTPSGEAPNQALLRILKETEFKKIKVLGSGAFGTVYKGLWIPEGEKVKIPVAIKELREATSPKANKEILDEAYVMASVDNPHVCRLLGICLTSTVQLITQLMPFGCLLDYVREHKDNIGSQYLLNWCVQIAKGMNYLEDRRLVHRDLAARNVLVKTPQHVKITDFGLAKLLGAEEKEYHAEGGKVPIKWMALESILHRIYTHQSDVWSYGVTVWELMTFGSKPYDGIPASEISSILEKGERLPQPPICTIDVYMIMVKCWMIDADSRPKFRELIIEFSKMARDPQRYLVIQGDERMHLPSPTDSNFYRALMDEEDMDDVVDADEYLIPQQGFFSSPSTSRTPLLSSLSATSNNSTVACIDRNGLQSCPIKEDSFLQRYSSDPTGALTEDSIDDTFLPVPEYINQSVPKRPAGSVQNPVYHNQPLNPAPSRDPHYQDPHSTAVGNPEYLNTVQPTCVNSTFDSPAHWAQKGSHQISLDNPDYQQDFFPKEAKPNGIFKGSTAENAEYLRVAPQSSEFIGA
Chain of Dickkopf-related protein 1 (Homo sapiens) (O94907 whole entry, looked up): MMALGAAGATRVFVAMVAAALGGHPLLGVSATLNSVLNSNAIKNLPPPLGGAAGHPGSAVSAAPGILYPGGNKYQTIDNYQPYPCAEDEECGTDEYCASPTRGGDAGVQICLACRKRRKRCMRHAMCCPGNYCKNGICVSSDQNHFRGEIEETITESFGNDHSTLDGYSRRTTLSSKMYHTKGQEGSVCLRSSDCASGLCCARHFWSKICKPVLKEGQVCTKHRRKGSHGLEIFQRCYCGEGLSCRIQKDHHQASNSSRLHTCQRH
Chain of Fibroblast growth factor 10 (Homo sapiens) (O15520 whole entry, looked up): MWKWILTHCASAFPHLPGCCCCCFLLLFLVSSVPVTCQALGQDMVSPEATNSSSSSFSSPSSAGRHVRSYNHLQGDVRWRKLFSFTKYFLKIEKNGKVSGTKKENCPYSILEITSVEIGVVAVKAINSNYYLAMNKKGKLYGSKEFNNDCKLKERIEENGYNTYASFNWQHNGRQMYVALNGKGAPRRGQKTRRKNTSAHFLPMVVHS

COC(=O)[C@@]1(Cc2ccccc2)[C@H]2c3cc(C(=O)N4CCCC4)n(Cc4ccsc4Br)c3C[C@H]2CN1C(=O)c1ccccc1
composite z-score [1]: 0.31 | composite z-score [2]: 1.13 | composite z-score [3]: 1.37 | z-score [4]: -1.31 (inactive) | composite z-score [5]: 0.832 | composite z-score [6]: 0.572 | composite z-score [7]: -0.105 | composite z-score [8]: 0.906 | composite z-score [9]: -0.825 | composite z-score [10]: 0.748

C[C@]12C(=O)N(CCCCCCO)[C@@H]3C(=O)N(c4ccc(Cl)cc4)CC=CC31O[C@@H]1/C=C\CCCOC(=O)C12 (stereo not given in full)
composite z-score [1]: 1.93 | composite z-score [2]: -0.134 | composite z-score [3]: 0.391 | z-score [4]: -1.54 (inactive) | composite z-score [5]: -0.188 | composite z-score [6]: -0.431 | composite z-score [7]: -0.506 | composite z-score [8]: -0.394 | composite z-score [9]: -0.742 | composite z-score [10]: 1.05

CCOC(=O)C[C@H]1[C@H](OC(=O)c2ccc(-c3ccccc3)cc2)[C@@H](NC(=O)c2ccc3ccccc3n2)c2cc(OCCCO)ccc2N1C(=O)c1ccccc1
composite z-score [1]: 0.418 | composite z-score [2]: 0.048 | composite z-score [3]: 0.475 | z-score [4]: 0.0748 (inactive) | composite z-score [5]: 0.785 | composite z-score [6]: 0.653 | composite z-score [7]: 0.143 | composite z-score [8]: 1.09 | composite z-score [9]: 0.216 | composite z-score [10]: 0.407

CN(C)CCCNC(=O)[C@@]1(c2ccc([N+](=O)[O-])cc2)CC(=O)N(CC23CC4CC(CC(C4)C2)C3)[C@@H]1c1ccc(CO)cc1
composite z-score [1]: 1.72 | composite z-score [2]: 0.774 | composite z-score [3]: 0.811 | z-score [4]: -0.102 (inactive) | composite z-score [5]: 0.239 | composite z-score [6]: 1.32 | composite z-score [7]: 0.201 | composite z-score [8]: 0.996 | composite z-score [9]: 0.54 | composite z-score [10]: 1.14

C=C(C(=O)CC[C@H](OC(=O)c1cccnc1)c1ccc(CO)o1)C(C)C
composite z-score [1]: 1.08 | composite z-score [2]: 0.0114 | composite z-score [3]: -0.239 | z-score [4]: 0.586 (inactive) | composite z-score [5]: 0.866 | composite z-score [6]: 0.836 | composite z-score [7]: 0.0193 | composite z-score [8]: 0.406 | composite z-score [9]: 0.603 | composite z-score [10]: 0.935

[N-]=[N+]=Nc1ccccc1[C@@H]1OC(c2ccc(OCCCO)cc2)=N[C@]1(CCS(=O)(=O)c1ccccc1)C(=O)NCCN1CCOCC1
composite z-score [1]: 1.25 | composite z-score [2]: 1.1 | composite z-score [3]: 1.2 | z-score [4]: -0.582 (inactive) | composite z-score [5]: 0.832 | composite z-score [6]: 1.29 | composite z-score [7]: 0.652 | composite z-score [8]: 0.374 | composite z-score [9]: -0.0291 | composite z-score [10]: 1.28

O=C1O[C@@H](c2ccccc2)[C@@H](c2ccccc2)N2[C@@H](c3ccccc3OCCO)[C@]3(C(=O)Nc4ccc(C#CCCO)cc43)[C@@H](C(=O)Nc3nc4ccccc4s3)[C@H]12
composite z-score [1]: 0.757 | composite z-score [2]: 0.74 | composite z-score [3]: 0.862 | z-score [4]: -0.0337 (inactive) | composite z-score [5]: 0.828 | composite z-score [6]: 1.28 | composite z-score [7]: 0.528 | composite z-score [8]: 1.35 | composite z-score [9]: 0.76 | composite z-score [10]: 0.406

CC(CO)N1C(=O)[C@@H]2C3C(=O)OCCC/C=C\[C@H]3OC23C=CCN(Cn2nnc4ccccc42)C(=O)[C@@H]13 (stereo not given in full)
composite z-score [1]: 1.82 | composite z-score [2]: -0.0595 | composite z-score [3]: -0.102 | z-score [4]: -0.411 (inactive) | composite z-score [5]: -0.134 | composite z-score [6]: -0.527 | composite z-score [7]: -0.718 | composite z-score [8]: -0.474 | composite z-score [9]: -0.361 | composite z-score [10]: 0.339

COCCOC(=O)N1C(=O)[C@@]2(c3ccccc31)[C@H](C(=O)N1CCN(c3ncccn3)CC1)[C@H]1C(=O)O[C@H](c3ccccc3)[C@H](c3ccccc3)N1[C@@H]2c1ccc(OCCO)cc1
composite z-score [1]: 1.02 | composite z-score [2]: 0.657 | composite z-score [3]: 0.422 | z-score [4]: -0.471 (inactive) | composite z-score [5]: 1.24 | composite z-score [6]: 0.402 | composite z-score [7]: 1 | composite z-score [8]: 1.03 | composite z-score [9]: 0.286 | composite z-score [10]: 0.252

NCCCCCCNC(=O)[C@H]1C[C@H]2C(=O)N[C@@H](Cc3ccccc3)C(=O)N2[C@H]1c1ccc(O)cc1
composite z-score [1]: 1.3 | composite z-score [2]: 0.21 | composite z-score [3]: 0.456 | z-score [4]: -1.23 (inactive) | composite z-score [5]: -0.0657 | composite z-score [6]: 0.481 | composite z-score [7]: 0.92 | composite z-score [8]: 0.533 | composite z-score [9]: 0.232 | composite z-score [10]: 1.1

CON(C)C(=O)C=C1C[C@@H](c2cccc(Cl)c2)O[C@@H](c2cccc(Cl)c2)O1
composite z-score [1]: 1 | composite z-score [2]: 0.0204 | composite z-score [3]: -0.126 | z-score [4]: -1.16 (inactive) | composite z-score [5]: -0.148 | composite z-score [6]: 0.846 | composite z-score [7]: -0.185 | composite z-score [8]: 0.243 | composite z-score [9]: 0.484 | composite z-score [10]: 0.9

COCCOC(=O)N1C(=O)[C@@]2(c3cc(C#CCC(C(=O)OC)C(=O)OC)ccc31)[C@H](c1ccc(OCCO)cc1)N1[C@H](c3ccccc3)[C@H](c3ccccc3)OC(=O)[C@H]1[C@@H]2C(=O)N1CCN(c2ncccn2)CC1
composite z-score [1]: 1.36 | composite z-score [2]: 0.0926 | composite z-score [3]: 0.233 | z-score [4]: -0.0387 (inactive) | composite z-score [5]: 0.994 | composite z-score [6]: 1.07 | composite z-score [7]: 0.517 | composite z-score [8]: 1.45 | composite z-score [9]: 0.637 | composite z-score [10]: 0.109

COCCCNC(=O)[C@]1(Cc2ccccc2N=[N+]=[N-])N=C(c2ccc(OCCCO)cc2)O[C@@H]1c1ccccc1N=[N+]=[N-]
composite z-score [1]: 0.707 | composite z-score [2]: 0.609 | composite z-score [3]: 0.942 | z-score [4]: 1.93 (inactive) | composite z-score [5]: 0.955 | composite z-score [6]: 0.353 | composite z-score [7]: -0.287 | composite z-score [8]: 0.219 | composite z-score [9]: -0.589 | composite z-score [10]: 0.738

COc1cc(CO)cc(I)c1O[C@H]1C=C(C(=O)NCCO)C[C@@H](N(CC2CCCCC2)C(=O)c2ccc(C(F)(F)F)cc2)[C@@H]1O
composite z-score [1]: 0.199 | composite z-score [2]: -0.267 | composite z-score [3]: -0.49 | z-score [4]: -0.0436 (inactive) | composite z-score [5]: 0.626 | composite z-score [6]: 0.0722 | composite z-score [7]: 0.515 | composite z-score [8]: 0.483 | composite z-score [9]: 0.521 | composite z-score [10]: 0.0031

COc1cc(OC)c(C(O)C2C=CC3C(=O)N(c4ccccc4)C(=O)C3N2Nc2ccc(C#N)cc2)cc1Br (stereo not given)
composite z-score [1]: 0.842 | composite z-score [2]: 1.56 | composite z-score [3]: 1.4 | z-score [4]: 1.47 (inactive) | composite z-score [5]: 1.18 | composite z-score [6]: 0.687 | composite z-score [7]: 0.763 | composite z-score [8]: 0.95 | composite z-score [9]: -0.0884 | composite z-score [10]: 0.664

O=C1OCC=C[C@H]2OC34C=CCN(Cn5nnc6ccccc65)C(=O)[C@H]3N(CCCCCCO)C(=O)[C@@H]4[C@@H]12 (stereo not given in full)
composite z-score [1]: 1.25 | composite z-score [2]: 0.0374 | composite z-score [3]: 0.538 | z-score [4]: 0.434 (inactive) | composite z-score [5]: -0.577 | composite z-score [6]: 0.0986 | composite z-score [7]: -0.896 | composite z-score [8]: -1.02 | composite z-score [9]: -0.566 | composite z-score [10]: 0.955
